The list is not random: actives were taken first. Their share in the collection is about 3.6%.
Pf apPOL block: Pf-apPOL inhibitors, biochemical, fluorescence | Plasmodium falciparum apicoplast DNA polymerase (apPOL) | Recombinant Pf-apPOL, molecular beacon fluorescence, 1.5 h | inhibition, % at 10 µM | 210,000 compounds, 0.25% hits | AID 1794808, 2022
mHTT CaM bind: mutant huntingtin-calmodulin interaction inhibitors – biochemical, AlphaScreen, primary screen | P42858 | AlphaScreen His-mHTT/GST-CaM binding, luminescence | inhibition, % at 15 µM | 190,000 compounds, 3.6% hits | AID 1671202, 2021;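 also: 0% = both proteins with DMSO and 100% = one protein alone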
Target sequence (P42858 whole entry, looked up, stated change not applied): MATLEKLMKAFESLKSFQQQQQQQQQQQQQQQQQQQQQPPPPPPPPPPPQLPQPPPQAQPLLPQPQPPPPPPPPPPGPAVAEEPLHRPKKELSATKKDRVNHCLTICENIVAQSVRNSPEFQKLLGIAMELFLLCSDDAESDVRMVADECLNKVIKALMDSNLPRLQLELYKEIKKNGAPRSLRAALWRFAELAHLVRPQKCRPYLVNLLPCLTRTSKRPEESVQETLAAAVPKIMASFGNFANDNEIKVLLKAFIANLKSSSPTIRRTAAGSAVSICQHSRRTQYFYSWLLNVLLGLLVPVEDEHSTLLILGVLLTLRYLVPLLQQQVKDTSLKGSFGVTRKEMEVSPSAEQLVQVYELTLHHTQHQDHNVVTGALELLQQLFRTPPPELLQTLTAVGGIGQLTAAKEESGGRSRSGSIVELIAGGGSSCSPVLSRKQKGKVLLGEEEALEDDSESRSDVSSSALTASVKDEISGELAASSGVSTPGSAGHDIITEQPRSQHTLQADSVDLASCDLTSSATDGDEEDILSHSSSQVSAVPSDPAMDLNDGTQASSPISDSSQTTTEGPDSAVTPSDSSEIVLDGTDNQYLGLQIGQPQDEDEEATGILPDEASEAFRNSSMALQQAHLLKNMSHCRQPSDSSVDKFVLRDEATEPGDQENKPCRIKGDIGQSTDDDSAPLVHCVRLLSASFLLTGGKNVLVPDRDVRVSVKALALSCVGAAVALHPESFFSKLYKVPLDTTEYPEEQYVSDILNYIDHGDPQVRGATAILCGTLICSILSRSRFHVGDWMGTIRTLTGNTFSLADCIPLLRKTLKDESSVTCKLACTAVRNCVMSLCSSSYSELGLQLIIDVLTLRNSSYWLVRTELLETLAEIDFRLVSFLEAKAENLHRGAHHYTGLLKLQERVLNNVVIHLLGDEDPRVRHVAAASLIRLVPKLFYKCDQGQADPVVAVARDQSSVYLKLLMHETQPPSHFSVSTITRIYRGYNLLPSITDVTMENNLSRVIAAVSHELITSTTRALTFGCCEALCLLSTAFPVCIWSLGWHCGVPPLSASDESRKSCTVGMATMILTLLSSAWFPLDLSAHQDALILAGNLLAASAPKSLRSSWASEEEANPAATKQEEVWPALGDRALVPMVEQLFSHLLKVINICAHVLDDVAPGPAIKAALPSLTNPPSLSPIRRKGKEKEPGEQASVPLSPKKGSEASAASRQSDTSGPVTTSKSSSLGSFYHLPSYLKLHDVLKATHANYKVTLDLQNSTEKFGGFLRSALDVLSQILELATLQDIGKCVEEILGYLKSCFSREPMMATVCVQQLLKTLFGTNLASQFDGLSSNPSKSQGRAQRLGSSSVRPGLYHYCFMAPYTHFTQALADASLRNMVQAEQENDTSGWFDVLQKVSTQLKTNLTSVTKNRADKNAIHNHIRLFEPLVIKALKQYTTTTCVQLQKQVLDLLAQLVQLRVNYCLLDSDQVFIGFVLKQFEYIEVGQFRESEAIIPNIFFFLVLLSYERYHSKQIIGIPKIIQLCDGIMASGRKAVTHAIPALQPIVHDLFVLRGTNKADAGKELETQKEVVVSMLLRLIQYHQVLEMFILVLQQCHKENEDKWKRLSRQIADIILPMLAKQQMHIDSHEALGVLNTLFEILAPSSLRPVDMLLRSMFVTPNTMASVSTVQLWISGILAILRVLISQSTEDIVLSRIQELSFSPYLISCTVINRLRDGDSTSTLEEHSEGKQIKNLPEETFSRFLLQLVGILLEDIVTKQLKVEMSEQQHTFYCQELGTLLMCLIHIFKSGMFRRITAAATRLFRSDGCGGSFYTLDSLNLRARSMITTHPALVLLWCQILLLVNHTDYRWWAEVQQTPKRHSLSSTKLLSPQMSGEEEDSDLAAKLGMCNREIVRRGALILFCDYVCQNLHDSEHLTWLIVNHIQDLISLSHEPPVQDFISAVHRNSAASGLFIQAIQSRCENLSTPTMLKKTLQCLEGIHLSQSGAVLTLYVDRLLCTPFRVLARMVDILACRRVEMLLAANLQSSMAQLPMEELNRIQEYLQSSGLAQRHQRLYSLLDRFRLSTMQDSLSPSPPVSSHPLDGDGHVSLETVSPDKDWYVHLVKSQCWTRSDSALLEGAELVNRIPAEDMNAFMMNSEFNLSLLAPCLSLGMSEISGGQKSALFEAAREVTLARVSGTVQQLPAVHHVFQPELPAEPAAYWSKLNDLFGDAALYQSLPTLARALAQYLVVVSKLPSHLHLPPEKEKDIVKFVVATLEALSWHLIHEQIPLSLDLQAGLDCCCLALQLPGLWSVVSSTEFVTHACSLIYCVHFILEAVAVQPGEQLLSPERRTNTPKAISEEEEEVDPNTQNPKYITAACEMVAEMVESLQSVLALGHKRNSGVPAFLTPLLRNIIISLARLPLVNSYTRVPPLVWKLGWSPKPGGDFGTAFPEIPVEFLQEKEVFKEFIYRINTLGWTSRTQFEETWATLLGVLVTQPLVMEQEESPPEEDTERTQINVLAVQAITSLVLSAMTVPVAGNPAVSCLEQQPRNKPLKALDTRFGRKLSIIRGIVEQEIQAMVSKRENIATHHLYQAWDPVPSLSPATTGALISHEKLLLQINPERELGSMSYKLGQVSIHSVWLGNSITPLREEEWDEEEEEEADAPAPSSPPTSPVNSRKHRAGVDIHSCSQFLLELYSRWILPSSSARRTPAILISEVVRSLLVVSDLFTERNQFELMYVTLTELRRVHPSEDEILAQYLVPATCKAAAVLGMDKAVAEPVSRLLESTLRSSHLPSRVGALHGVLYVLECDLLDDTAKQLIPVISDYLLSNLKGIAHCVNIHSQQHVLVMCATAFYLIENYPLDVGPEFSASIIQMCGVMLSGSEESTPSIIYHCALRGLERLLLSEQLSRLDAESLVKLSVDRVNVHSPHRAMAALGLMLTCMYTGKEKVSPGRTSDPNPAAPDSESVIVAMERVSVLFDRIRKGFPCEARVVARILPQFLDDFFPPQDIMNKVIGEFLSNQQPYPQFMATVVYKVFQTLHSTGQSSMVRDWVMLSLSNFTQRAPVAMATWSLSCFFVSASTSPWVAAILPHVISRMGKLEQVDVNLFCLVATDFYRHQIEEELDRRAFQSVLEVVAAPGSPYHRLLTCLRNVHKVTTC
* hit, by the source's call; i = inactive; · = no result given; ! = not confirmed by another sample. Rule as the data show it: active = inhibition above about 50%; inactive = the rest.

SMILES	Pf apPOL block	mHTT CaM bind
CCOC(=O)Cc1csc(NC(=O)Cc2cc(-c3ccccc3F)on2)n1	6	6
O=C1NC(=O)/C(=C/c2ccc(Cl)c([N+](=O)[O-])c2)S1	0	4
O=C(CCSc1ccccc1)NCC1(O)CCc2ccccc21 (configuration not stated)	-5	-9
O=C(NC1CC1)c1nc(N2CCCCCC2)c2oc3ccccc3c2n1	-9	52*
Cc1cc(C)cc(C(=O)Nc2ccc3c(c2)Sc2ncccc2C(=O)N3C)c1	1	73*
CCCc1nn(-c2ccc(Cl)c(Cl)c2)c(CC)c1C(=O)N1CCOCC1	-5	67*
N/C(=N\OS(=O)(=O)c1ccccc1)c1ccccn1	1	i
CCc1cccc(C)c1NC(=O)C(C)Oc1ccc(Cl)cc1C (configuration not stated)	11	2
CC(=O)C1=C(C)NC(SCC(N)=O)=C(C#N)C1c1ccc(Cl)cc1 (configuration not stated)	1	7
COc1cc(CNc2ccc(C)c(C)c2)cc(OC)c1	0	69*
Cc1nc(-c2cccnc2)nc2c1CCC(=O)N2Cc1ccccn1	-12	2
O=C(Nc1ccccc1C(=O)Nc1cccnc1)c1ccccc1	51*!	-3
COC(=O)c1cc(Nc2ccccc2OC)c2cccc(OC)c2n1	0	0
CCOc1ccc(C2C3=C(CCCC3=O)Nc3ccc4ncccc4c32)cc1 (configuration not stated)	-1	36
COC[C@@H]1CCCN1c1ccc2c(c1)O[C@@H](COCc1ccccc1)CN([C@@H](C)c1ccccc1)S2(=O)=O	0	-3
O=C(NCCn1nc(-c2cccs2)ccc1=O)c1cccc(-n2cnnn2)c1	-5	-9
COc1ccc(-c2oc3c(c2C#CC(C)(C)O)C(OCCO)CC3)cc1 (configuration not stated)	-9	1
Clc1ccc(CNCc2cccnc2)cc1	-3	-9
C[C@@H]1CC=C[C@H]2[C@H]1C(=O)N(Cc1ccccc1)[C@H]2c1ccc(C(F)(F)F)cc1	-2	91*
COc1cc(O)c(C(CCN2CCCC2)c2ccc3c(c2)OCO3)c(OC)c1 (configuration not stated)	-2	31
NCCNc1ccc([N+](=O)[O-])cc1	-1	12
O=CNC1CCCc2c1[nH]c1ccc(Cl)cc21 (configuration not stated)	2	5
COc1cc(C2C(C#N)=C(N)Oc3n[nH]c(-c4ccc(Cl)c(Cl)c4)c32)ccc1O (configuration not stated)	-1	99*
CCCN1CCC(=O)N([C@H](CSc2ccccc2)c2ccccc2)CC1	-7	34
C=CCc1cccc(C=NNC(N)=S)c1O	56*	94*
SMILES	Pf apPOL block	mHTT CaM bind
CC(NC(=O)CCc1cn(C)c2ccccc12)c1ccccc1 (configuration not stated)	-14	8
C=CCc1cccc2cc(C(=O)Nc3ccc(I)cc3)c(=O)oc12	0	-1
Cc1ccccc1Cn1nc(C)c(NC(=O)c2noc3c2CCCCC3)c1C	-7	17
O=C(Nc1ccc(O)cc1)C1CC=CCC1 (configuration not stated)	0	70*
COc1ccc(NC(=O)C2CC(=O)N(C)C(=Nc3ccc(Cl)c(Cl)c3)S2)cc1 (configuration not stated)	1	85*
CC(C)CN1CCn2cc(C(=O)N3CCN(c4ccccc4)CC3)nc2C1	-6	58*
OCCN=c1scc(-c2ccc(Br)cc2)n1-c1ccccc1	-1	60*
CC(C)c1ccc(NCCC(=O)c2ccc([N+](=O)[O-])cc2)cc1	-1	56*
O=S(=O)(c1ccc(F)cc1)N1CCCc2ccccc21	4	-38
Cc1cc(C(=O)N2CCC3(CC2)OCCO3)c2ccccc2n1	-8	-6
COc1ccc(C(=O)N2N=C(c3cccc(Br)c3)CC2(O)C(F)(F)F)cc1 (configuration not stated)	0	50*
Cc1cccc(C(=O)N2CCC(c3ccn4ncc(C(=O)N5CCCCC5)c4c3)CC2)c1	2	9
Cc1sc2ncnc(N3CCN(c4ccccc4F)CC3)c2c1C	2	2
CC1(C)CC(=O)C2=C(C1)Nc1ncnn1C2c1ccccc1Cl (configuration not stated)	2	0
Cc1ccccc1C(=O)N1CCC(C(=O)Nc2ccc(Br)cc2)CC1	1	5
CCOc1ccc(NC(=O)N2CCC(c3cc(N)on3)CC2)cc1	-2	-4
CNC(=O)C1CCN(c2nc3ccc(-c4ccncc4)nc3s2)CC1	26	10
NCCNc1ccc([N+](=O)[O-])cc1C(=O)Nc1cccc(Cl)c1	12	28

Screens: PubChem, University of Kansas High Throughput Screening Laboratory
